Assay outcomes (PubChem BioAssay)
Giardia killer: Small Molecules that selectively kill Giardia lamblia: qHTS | 0.15% of 340,000 active | Giardia lamblia trophozoite viability | activity change, % at 7.66 µM, hits read low; in the data active = activity change below about -80%; inconclusive = between about -30% and that limit;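 note: parasites exposed to compound for two days anaerobically before the ATP read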
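Compounds were tested on trophozoites seeded at 100 cells/well and held 48 hrs at 37 deg C anaerobically. An ATP-based luminescent kit measured the remaining live cells.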
SW480 rerep: A quantitative high throughput screen for small molecules that induce DNA re-replication in SW480 colon adenocarcinoma cells; SW480 DNA re-replication, Hoechst DNA content imaging, 48 h; Potency, µM (titrated, usually from 46.1 µM), hits mostly activators; 1.8% of 340,000 active; note: nearly all actives have a fitted effect of over 55% in size
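250 cells/well; 23 nL cpd via pin tool; 48 hr, 37 C, 5% CO2; Hoechst 40 min; imager read of total nuclear intensity, ex 405/em 500-530 nm.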
Vif-APOBEC3F blk: qHTS for Inhibitors of Vif-A3F Interactions: qHTS | HeLa A3F-eYFP + Vif (tagged APOBEC3F with the HIV-1 protein that degrades it), YFP fluorescence increase | Potency, µM (top dose mostly 46.1 µM) | 0.2% of 390,000 active | AID 602313, 2012; note: nearly all actives have a fitted effect of over 65% in size
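HeLa cells stably expressing A3F-eYFP plus Vif, plated and incubated overnight at 37 deg C, then exposed to compounds overnight at 37 deg C. Blocked degradation read as raised yellow fluorescence (Ex 488/Em 500-530).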
Vif-APOBEC3G blk: qHTS for Inhibitors of Vif-A3G Interactions: qHTS; DNA dC->dU-editing enzyme APOBEC-3G (Homo sapiens), Q9HC16; HeLa A3G-eYFP + Vif (tagged APOBEC3G with the HIV-1 protein that degrades it), YFP fluorescence, overnight; Potency, µM (top dose mostly 46.1 µM), hits mostly inhibitors; 0.076% of 410,000 active; AID 602310, 2012; note: nearly all actives have a fitted effect of over 60% in size
Target sequence (Q9HC16 whole entry, looked up): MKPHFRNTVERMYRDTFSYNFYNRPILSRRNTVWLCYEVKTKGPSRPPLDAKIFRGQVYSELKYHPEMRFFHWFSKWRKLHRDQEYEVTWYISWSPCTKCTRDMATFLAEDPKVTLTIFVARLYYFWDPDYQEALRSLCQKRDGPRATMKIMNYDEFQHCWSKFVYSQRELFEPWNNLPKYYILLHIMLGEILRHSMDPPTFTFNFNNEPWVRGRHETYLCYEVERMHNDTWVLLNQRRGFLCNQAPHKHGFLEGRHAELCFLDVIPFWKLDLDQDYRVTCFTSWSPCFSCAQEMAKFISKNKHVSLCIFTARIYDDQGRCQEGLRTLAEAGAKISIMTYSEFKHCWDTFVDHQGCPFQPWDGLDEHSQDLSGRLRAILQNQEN
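Read-out is eYFP fluorescence (Ex 488/Em 500-530) from Vif-expressing HeLa A3G-eYFP cells; more signal means A3G escaped Vif-mediated degradation. Cells plated overnight, compound pinned in, incubated overnight at 37 deg C.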
MCF10A rereplic: A quantitative high throughput screen for small molecules that induce DNA re-replication in MCF 10a normal breast cells; Potency, µM (titrated, usually from 46.1 µM), most hits filed as activators; MCF 10A DNA re-replication, Hoechst nuclear intensity, 48 h; 2.9% of 350,000 active; note: nearly all actives have a fitted effect of over 50% in size
IL1B secr inh: qHTS for Inhibitors of Inflammasome Signaling: IL-1-beta AlphaLISA Primary Screen. THP-1 LPS/ATP IL-1B secretion, AlphaLISA, 16 h; active compounds read low. activity change, % at 57.5 µM. 4.7% of 360,000 active; in the data active = activity change below about -50%; inconclusive = mostly about -30% to -49%
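Secreted IL-1B measured by AlphaLISA bead assay after 16 h compound exposure of THP-1 cells; compounds (final up to 57.5 uM) added 1 h before LPS (250 ng/mL) and ATP (1.25 mM) stimulation; lower signal means less secretion.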
A number is an active result; . = inactive; ? = inconclusive; / = not tested or not shown. Compounds with a hit are over-represented: about 6.9% of the library has one in this group of screens. Unless noted, calls come from the whole dose curve; as a rule, active = well fitted curve in the direction sought with a large enough effect; inconclusive = small, poorly fitted or top-dose-only effect, or another doubt; inactive = no such curve, though single readings can be large; an effect the other way counts as inactive or inconclusive.

SMILES	Giardia killer	SW480 rerep	Vif-APOBEC3F blk	Vif-APOBEC3G blk	MCF10A rereplic	IL1B secr inh
CCCCCCCCCCCCCCCC[N+](C)(C)CCl	.	20.6µM	.	.	.	-92.2
Cc1cc(N/N=C/c2ccc(Cl)cc2Cl)nc(NCc2ccccc2)n1	.	?	.	.	?	.
Cc1[nH]c2c(C)cccc2c1CCNC(=O)c1ccc2c(c1[N+](=O)[O-])C(=O)c1ccccc1C2=O	.	18.4µM	.	.	7.94µM	-109.1
O=C(Nc1ccc(C(=O)N2CCN(c3ccccc3F)CC2)cc1)c1nsc2ccccc12	/	/	.	.	/	/
CCOC(=O)/C(=C/c1c[nH]c2ccccc12)NC(C)=O	.	.	.	.	.	.
Nc1nnc(SC2CC(=O)N(c3ccccc3)C2=O)s1 (configuration not stated)	.	?	.	.	?	-89
CCOc1ccc(C(C)C)cc1S(=O)(=O)Nc1cccc(-c2ccc(N3CCOCC3)nn2)c1	/	/	.	.	/	/
Cc1cc(OCC(O)CN2CCN(c3ccccn3)CC2)cc(C)c1Cl (configuration not stated)	.	.	.	.	?	-69
CCCCOc1ccc(C2c3c(oc4ccc(C)cc4c3=O)C(=O)N2CCCN(C)C)cc1OCC (configuration not stated)	/	/	.	.	/	/
COc1ccc2nc(C)cc(N/N=C/c3ccc(F)cc3)c2c1	-81	16µM	.	.	23µM	-99
O=C(Nc1ccccc1N1CCOCC1)c1cc2c(s1)CCCCC2	.	.	.	.	?	.
Cc1ccccc1CN1[C@H]2CCCC[C@@H]2OCCS1(=O)=O	/	/	/	.	/	/
O=C(Nc1cccc(O)c1)C1CC(c2cccc(Br)c2)=NO1 (configuration not stated)	.	.	.	.	.	.
CC(C)(C)c1cc(Cl)ccc1OCCOCCN1CCCC1	.	.	.	.	.	-75
CCOc1ccc(NC(=O)CSc2oc(-c3cccs3)nc2S(=O)(=O)c2ccc(C)cc2)cc1	/	/	.	.	/	/
O=C(c1ccccc1)[C@@H]1[C@@H](C(=O)c2ccc(F)cc2)[C@@]2(C(=O)Nc3ccccc32)[C@H]2c3ccccc3C=CN12	.	.	?	.	.	?
O=C(c1ccccc1)C(C(=O)N1CCc2ccccc2C1)n1ccccc1=O (configuration not stated)	.	.	.	.	?	-77
CCCN1C(=O)C2(c3ccccc31)c1c(oc3ccc(F)cc3c1=O)C(=O)N2CCCOC(C)C (configuration not stated)	/	/	.	.	/	/
CC(C)Cn1cnc2c(Sc3c([N+](=O)[O-])ncn3C)nc(N)nc21	.	.	.	.	?	-101
O=C(NCCOc1ccccc1)c1ccc2n[nH]nc2c1	.	4.61µM	.	.	.	.
C[C@H]1CN([C@@H](C)CO)C(=O)Cc2cc(NC(=O)CCC(F)(F)F)ccc2O[C@H]1CN(C)S(=O)(=O)c1ccc(Cl)cc1	.	3.3µM	.	?	4.6µM	.
O=S(=O)(c1ccc(-c2csc(=Nc3ccc(F)cc3)n2CCCCCCO)cc1)N1CCCC1	/	/	.	.	/	/
COC(=O)[C@]12CCCCC=C1N(Cc1ccc3c(c1)OCO3)C(=O)[C@H](CC(=O)N1CCN(C(=O)c3ccco3)CC1)C2	/	/	/	/	/	-56
CC(C)CC(=O)NC(NC(=S)Nc1ccccc1)C(Cl)(Cl)Cl (configuration not stated)	.	.	.	.	.	-77.1
Cn1cc(CN(C(=O)Nc2ccccc2)C2CCCCC2)c2ccccc21	/	/	.	.	/	/
O=Cc1s/c(=N\S(=O)(=O)c2ccccc2)n(CCCCl)c1Cl	.	8.2µM	28.2µM	?	?	-101.5
CSc1ccc(S(=O)(=O)NCC(=O)OCCOc2ccccc2)cc1[N+](=O)[O-]	.	.	.	.	?	.
COC(=O)C1CSC(C)(C)C(=O)N1 (configuration not stated)	.	.	.	.	0.92µM	.
